About 79,000 compounds went through this panel and 15% of them were active in at least one assay; those are over-represented in the sample as a whole. No stated cut-off is given here; in the data, active means growth inhibition above about 70%; inactive means the rest.
What was measured:
[1] = NCI Yeast Anticancer Drug Screen. Data for the rad50 strain (AID 155);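 further: 0% = growth of vehicle-only cultures of the same strain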; details: S. cerevisiae rad50 strain growth inhibition; at 50.0 µM; stronger effect = higher value
Summary of the method: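 Relative growth inhibition (compound vs vehicle) was measured in yeast with a defined repair-gene alteration.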

[2] = NCI Yeast Anticancer Drug Screen. Data for the mec2-1 strain (AID 157); details: S. cerevisiae mec2-1 strain, at 50.0 µM, stronger effect = higher value
Summary of the method: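 Mutant yeast (mec2-1) grown with compound; growth inhibition relative to vehicle control reported.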

[3] = NCI Yeast Anticancer Drug Screen. Data for the sgs1 mgt1 strain (AID 161);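 further: 0% = growth of cultures given vehicle only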; details: S. cerevisiae sgs1 mgt1 strain, at 50.0 µM, stronger effect = higher value
Summary of the method: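 Compounds are added to genetically altered yeast, and growth is compared with cultures given vehicle alone to give percent inhibition.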

[4] = NCI Yeast Anticancer Drug Screen. Data for the cln2 rad14 strain (AID 165);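 further: 0% = growth equal to vehicle treated cultures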; details: S. cerevisiae cln2 rad14 strain, at 50.0 µM, stronger effect = higher value
Summary of the method: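 Readout is yeast growth inhibition versus vehicle-treated controls, using a strain with cln2 and rad14 alterations exposed to compound.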

[5] = NCI Yeast Anticancer Drug Screen. Data for the bub3 strain (AID 167); details: S. cerevisiae bub3 mutant strain, at 50.0 µM, stronger effect = higher value
Summary of the method: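 Screening used yeast with an engineered genetic alteration affecting cell cycle control. Compound-exposed cultures were compared with vehicle cultures, and reduced growth was taken as inhibition.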

[6] = NCI Yeast Anticancer Drug Screen. Data for the mlh1 rad18 strain (AID 175); details: S. cerevisiae mlh1 rad18 strain growth inhibition; at 50.0 µM; stronger effect = higher value
Summary of the method: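 Genetically defined yeast (DNA repair-deficient) exposed to compounds; growth inhibition determined relative to vehicle.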

Measured: growth inhibition

O=C1N(Cl)C2C(N1Cl)N(Cl)C(=O)N2Cl (stereo not given)
inactive: [1] 5.35% | [2] -9.55% | [3] -18.4% | [4] -2.9% | [5] 2.95% | [6] -12.6%

CCOc1cc2c(cnc3c4cc(OC)c(OC)cc4ccc23)cc1OC
inactive: [1] -8.6% | [2] -15.2% | [3] -13.5% | [4] -6.25% | [5] -17.9% | [6] -16.6%

CCCCC1=C(C)CCC1=O
inactive: [1] 17.9% | [2] 8.9% | [3] 8.7% | [4] 6.55% | [5] 2.85% | [6] 4.85%

Cc1ccccc1OCC1COCN(C(C)(C)C)CO1 (stereo not given)
inactive: [1] -13.5% | [2] -2.2% | [3] 4.95% | [4] 7.8% | [5] -20.9% | [6] 19.6%

CN(C)c1ccc(/C=C(\NC(=O)c2ccccc2)C(=O)Nc2ccccc2C(=O)NCc2ccccc2)cc1
inactive: [1] 9.95% | [2] 11.7% | [3] 14.8% | [4] 12.3% | [5] 5.95% | [6] 30.7%

O=C1OC(c2cccc(C(F)(F)F)c2)c2ccc3ccccc3c21 (stereo not given)
inactive: [1] 14.3% | [2] -0.45% | [3] 10.7% | [4] 18.1% | [5] 10.8% | [6] 22.8%

Cc1ccc(C(=O)CCC(=O)OCC(=O)c2ccc(-c3ccccc3)cc2)cc1
inactive: [1] -7.95% | [2] 11.3% | [3] -1% | [4] 14.8% | [5] -6% | [6] -20.1%

COc1ccc(-c2c(C#N)c(S)n(C3OC(COC(C)=O)C(OC(C)=O)C(OC(C)=O)C3OC(C)=O)c(=O)c2C#N)cc1 (stereo not given)
inactive: [1] -18.1% | [2] -12.2% | [3] -6.3% | [4] -16.3% | [5] 16.4% | [6] 14%

CC(=O)c1ccc2cc(Cl)ccc2c1
inactive: [1] 30.2% | [2] 3.45% | [3] 3.5% | [4] -29.9% | [5] 0.35% | [6] 4.2%

COC(=O)C(=O)c1c(C(=O)OC)nc2[nH]n(-c3ccccc3)c(=O)c2c1Cc1ccccc1
inactive: [1] -5.85% | [2] 1.05% | [3] 1.6% | [4] -45.9% | [5] -37.5% | [6] 8.25%

CCc1c2c(nc3ccc(O)cc13)-c1cc3c(c(=O)n1C2)COC(=O)[C@]3(O)CC
inactive: [1] 33.2% | [2] -5.5% | [3] -5.9% | [4] 10.6% | [5] 7.5% | [6] -7.25%

NC(=O)CCN(CCC(N)=O)CCC(N)=O
inactive: [1] -9.25% | [2] 7.1% | [3] -3.3% | [4] -24.9% | [5] -4.15% | [6] -12.9%

CCCCCc1nc2c(c(=O)n(C)c(=O)n2C)n1C
inactive: [1] 14.2% | [2] -9.35% | [3] -1% | [4] 0% | [5] 6% | [6] 17.6%

Cc1nnc2ncccn12
inactive: [1] 31.1% | [2] -10.3% | [3] 8.4% | [4] -0.1% | [5] 0.55% | [6] -42.2%

O=C(O)CCc1c[nH]c2ccccc12
inactive: [1] 10.2% | [2] 1.15% | [3] 31.8% | [4] -55.4% | [5] -7.95% | [6] 18.5%

O=C(Nc1cc(C(=O)Nc2cccc(S(=O)(=O)O)c2)cc(C(=O)Nc2cccc(S(=O)(=O)O)c2)c1)c1cccc(C(=O)Nc2cc(C(=O)Nc3cccc(S(=O)(=O)O)c3)cc(C(=O)Nc3cccc(S(=O)(=O)O)c3)c2)c1
inactive: [1] -0.1% | [2] -0.1% | [3] -15.4% | [4] 3.4% | [5] 4.8% | [6] -5.55%

C=C1CCC2(C)CCC3(C)C(CCC4C5(C)CCC(OC(C)=O)C(C)(C)C5CCC43C)C2C1C (stereo not given)
inactive: [1] -4.05% | [2] -5.9% | [3] 4.6% | [4] 1.45% | [5] -5.15% | [6] 26.6%

N#CC1(c2ccccc2)OC1(C#N)c1ccccc1 (stereo not given)
inactive: [1] 3.1% | [2] -14.6% | [3] -4.8% | [4] -22.2% | [5] -11.2% | [6] -7.6%

O=C(NC1(C(=O)O)CCCC1)c1ccccc1
inactive: [1] -34.5% | [2] -27.2% | [3] -12.7% | [4] -31.7% | [5] -4.35% | [6] 0.7%

CCc1nc(N)nc(N)c1-c1ccc2c(c1)nnn2C
inactive: [1] 19.9% | [2] 14.8% | [3] 9.05% | [4] -9.75% | [5] 11.6% | [6] 17.9%

O=[N+]([O-])c1ccc2[nH]nc(OCc3ccccn3)c2c1
inactive: [1] 35% | [2] 33.4% | [3] -23.8% | [4] 28.1% | [5] 7.15% | [6] 20.9%

O=C(Nc1nc2ncn(CCI)c2c(=O)[nH]1)c1ccccc1
inactive: [1] -8.3% | [2] 6.55% | [3] 6.1% | [4] -1.4% | [5] 6.7% | [6] -14.3%

CC(C)OC(=O)CC1CCCCC1
inactive: [1] -4% | [2] -4.4% | [3] -14.1% | [4] 2.95% | [5] 3.9% | [6] 3.15%

CCOC(=O)/C=C(\N=P(c1ccccc1)(c1ccccc1)c1ccccc1)C(F)(F)C(F)(F)C(F)(F)C(F)(F)C(F)(F)F
inactive: [1] 19.4% | [2] 4% | [3] 32.4% | [4] 18.4% | [5] 20.2% | [6] 45.2%

O=C1NC(=O)C(CCBr)N1 (stereo not given)
inactive: [1] -21.1% | [2] -6.85% | [3] -10.3% | [4] -3.8% | [5] -13.8% | [6] 5.7%

COc1ccc(NC(=O)Cc2cc3ccccc3oc2=O)cc1
inactive: [1] 8.05% | [2] 1.05% | [3] -3.75% | [4] -46.3% | [5] -0.3% | [6] 7.95%

FC(F)(F)c1cccc(CSCc2c(CSCc3cccc(C(F)(F)F)c3)c(CSCc3cccc(C(F)(F)F)c3)c(CSCc3cccc(C(F)(F)F)c3)c(CSCc3cccc(C(F)(F)F)c3)c2CSCc2cccc(C(F)(F)F)c2)c1
inactive: [1] -12.7% | [2] -2.5% | [3] -6.35% | [4] 12.2% | [5] -7.65% | [6] 7.45%

Cc1cc(=O)c2cc(Cc3ccc(N)cc3)ccc2[nH]1
inactive: [1] 8.35% | [2] -16.7% | [3] -8% | [4] 3.05% | [5] -3.45% | [6] 0.65%

CC1(C)OC2C(CNS(C)(=O)=O)OC(n3cnc4c(N)ncnc43)C2O1 (stereo not given)
inactive: [1] -3.05% | [2] -4.55% | [3] -12.1% | [4] -4.75% | [5] 7.45% | [6] -13.2%

CCCC(CCC)(C(=O)OCC)C(=O)OCC
inactive: [1] 1.45% | [2] 6.15% | [3] -1.3% | [4] -15.4% | [5] -4.25% | [6] 0.65%

CCc1cc(Cc2cc(Cl)c(NC(=O)C(=O)C3NC(=O)NC3=O)c(CC)c2)cc(Cl)c1NC(=O)C(=O)C1NC(=O)NC1=O (stereo not given)
inactive: [1] 6.5% | [2] 5.2% | [3] 4.25% | [4] 15.9% | [5] 2.8% | [6] 8.65%

COc1c(Br)cc(Br)cc1Br
inactive: [1] -1.45% | [2] -5.7% | [3] 14.2% | [4] -47.1% | [5] -10.8% | [6] 6.05%

O=C(NC(=S)Nc1cc(C(F)(F)F)ccc1Cl)c1ccccc1F
inactive: [1] -1.25% | [2] -1.2% | [3] 0.35% | [4] -6.85% | [5] -1.35% | [6] 4.95%

CN(C)C(SCc1c(Cl)c(Cl)c(Cl)c(Cl)c1Cl)=[N+](C)C
inactive: [1] 19.4% | [2] 6.3% | [3] 15.4% | [4] 11.8% | [5] 7.15% | [6] 28.6%

COc1ccc(NC(=O)CCc2cc(-c3ccc(O)c(OC)c3)nc(NC#N)n2)cc1
inactive: [1] -8.1% | [2] 9% | [3] -37% | [4] 6% | [5] 27.6% | [6] -28.9%

COc1ccc(C2c3cc4c(cc3OC(N3CCOCC3)C2C)OCO4)c(OC)c1OC (stereo not given)
inactive: [1] 2.45% | [2] 5.4% | [3] 14% | [4] -1.1% | [5] 11.8% | [6] 21.7%

Oc1ccc(Cl)cc1CC(=S)N1CCOCC1
inactive: [1] 11.1% | [2] 1.3% | [3] 0.45% | [4] -10.4% | [5] 3.4% | [6] -3.9%

O=C(Nc1ccccc1)c1nn(-c2cc(S(=O)(=O)O)c([N+](=O)[O-])cc2Cl)[n+](-c2cc(S(=O)(=O)[O-])c([N+](=O)[O-])cc2Cl)n1
inactive: [1] -4.45% | [2] -3.25% | [3] -25.1% | [4] -26.8% | [5] -23.6% | [6] 2.3%

COC(=O)CSSCc1ccccc1
inactive: [1] 3.5% | [2] 1.5% | [3] 3.65% | [4] -26.1% | [5] -28.1% | [6] 6.35%

CC1OC(C)(CCc2ccccc2)OC1C (stereo not given)
inactive: [1] 0.4% | [2] -46.8% | [3] 11.7% | [4] -12.2% | [5] -21.6% | [6] -8%

From PubChem BioAssay (NCI)
